Outcome and AC50 data for four compounds are collected here from PubChem BioAssay (EPA / NIEHS).

Experiment [1] in a line: ATG_CRE_CIS: Attagene CIS-FACTORIAL HepG2 Assay for human cAMP Responsive Element (CRE) binding protein 3 (AID 2282926). The conditions noted are these: HepG2 CRE cis-reporter, Attagene multiplexed mRNA; actives raise or lower the signal. The method, boiled down: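 Liver-derived HepG2, transfected with a CRE-containing reporter panel, exposed 24 h; transcript levels sized and quantified by capillary electrophoresis of labelled amplicons; signal changes either way referenced to vehicle.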

In experiment [2] the target is CCAAT/enhancer-binding protein beta (Homo sapiens) (UniProt P17676). The experiment in a line: ATG_C_EBP_CIS: Attagene CIS-FACTORIAL HepG2 Assay for human CCAAT/Enhancer Binding Protein (C/EBP) beta (AID 2282927). The conditions noted are these: HepG2 Attagene cis-factorial transcription factor reporter; actives raise or lower the signal. The method, boiled down: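 Following a 24 h incubation with test chemical, transfected HepG2 cells yielded RNA whose reporter transcripts were quantified by RT-PCR and fluorescent capillary electrophoresis, with DMSO serving as baseline for bidirectional fitting.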
Chain of CCAAT/enhancer-binding protein beta (Homo sapiens) (P17676 whole entry, looked up): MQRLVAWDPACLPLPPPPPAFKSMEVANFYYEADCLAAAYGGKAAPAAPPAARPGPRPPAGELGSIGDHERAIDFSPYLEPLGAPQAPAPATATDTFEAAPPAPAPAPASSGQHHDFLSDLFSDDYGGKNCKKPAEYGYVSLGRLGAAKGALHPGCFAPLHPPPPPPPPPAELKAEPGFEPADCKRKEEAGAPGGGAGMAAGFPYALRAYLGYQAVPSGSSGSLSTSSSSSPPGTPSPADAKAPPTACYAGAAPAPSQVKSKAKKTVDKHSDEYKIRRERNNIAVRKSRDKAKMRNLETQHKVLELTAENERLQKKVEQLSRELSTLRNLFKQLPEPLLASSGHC

Experiment [3] has as its target Aryl hydrocarbon receptor (Homo sapiens) (UniProt P35869). The experiment in a line: ATG_Ahr_CIS: Attagene CIS-FACTORIAL HepG2 Assay for human Aryl Hydrocarbon Receptor (Ahr) (AID 2282930). The conditions noted are these: HepG2 AhR cis-factorial reporter transcription; actives raise or lower the signal. Put shortly: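 Values derive from bidirectional fitting against DMSO negative control. Underlying signal: cis-element reporter mRNA in transiently transfected HepG2, harvested 24 h post-dose and measured by RT-PCR plus capillary electrophoresis.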

Experiment [4] can be described thus: ATG_AP_1_CIS: Attagene CIS-FACTORIAL HepG2 Assay for human Activator Protein 1 (AP-1) (AID 2282931). The note with it: HepG2 Attagene cis-factorial AP-1 reporter mRNA; actives raise or lower the signal. Put shortly:
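After 24 h incubation with test chemical, RNA from transfected HepG2 cells was reverse-transcribed, amplified, fluorescently labelled and digested before capillary electrophoresis. Reporters were driven by cis-regulatory promoters; activity fitted bidirectionally versus DMSO.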

The nature of experiment [5]: ATG_E_Box_CIS: Attagene CIS-FACTORIAL HepG2 Assay for human Enhancer Box (E-box) (AID 2282936). The note with it: HepG2 E-box cis-reporter transcription, actives raise or lower the signal. The method, boiled down: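 Endogenous transcription factor activity was sensed in human HepG2 liver cells through transfected cis-promoter reporter units. After 24 h of dosing, total RNA was reverse-transcribed and reporter cDNA resolved by capillary electrophoresis.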

A short description of experiment [6]: ATG_M_19_CIS: Attagene CIS-FACTORIAL HepG2 Assay for M19 Transcription Factor (Internal Marker) (AID 2282939). The note with it: HepG2 Attagene CIS-FACTORIAL M19 internal marker reporter; actives raise or lower the signal. Put shortly:
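HepG2 cells transiently transfected with cis-regulated multiplexed reporter units, dosed 24 h. Reporter mRNA quantified by RT-PCR and capillary electrophoresis; internal background marker fitted bidirectionally versus DMSO.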

Experiment [7] can be described thus: ATG_GLI_CIS: Attagene CIS-FACTORIAL HepG2 Assay for human Zinc Finger Protein GLI1 (AID 2282945). The note with it: HepG2, Attagene cis-factorial reporter mRNA, GLI element; actives raise or lower the signal. The method, boiled down:
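HepG2 cells transiently transfected with cis-promoter multiplexed reporter units report endogenous transcription factor activity. After 24 h chemical exposure, reporter mRNA was quantified by RT-PCR, 6-FAM labelling, HpaI digestion and capillary electrophoresis, with bidirectional fitting against DMSO.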

Experiment [8] can be described thus: ATG_M_06_CIS: Attagene CIS-FACTORIAL HepG2 Assay for M06 Transcription Factor (Internal Marker) (AID 2282950). The note with it: HepG2 Attagene CIS-FACTORIAL M06 internal marker reporter; actives raise or lower the signal. The method, boiled down: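 Internal background marker within multiplexed cis-reporter HepG2 system. Cells transiently transfected, dosed 24 h; reporter mRNA measured by RT-PCR, HpaI digestion and capillary electrophoresis. Bidirectional fit relative to DMSO.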

Experiment [9] has as its target Hepatocyte nuclear factor 6 (Homo sapiens) (UniProt Q9UBC0). Nature of the experiment: ATG_HNF6_CIS: Attagene CIS-FACTORIAL HepG2 Assay for human Hepatocyte Nuclear Factor 6 (HNF6) (AID 2282952). The note with it: HepG2 Attagene cis-factorial HNF6 reporter transcription; actives raise or lower the signal. Put shortly: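 Twenty-four-hour chemical treatment of reporter-transfected HepG2 cells precedes RNA isolation, DNase-treated reverse transcription and PCR of reporter sequences. Labelled fragments are sized by capillary electrophoresis and fitted bidirectionally versus DMSO.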

The target in experiment [10] is Heat shock factor protein 1 (Homo sapiens) (UniProt Q00613). The experiment in a line: ATG_HSE_CIS: Attagene CIS-FACTORIAL HepG2 Assay for human Heat Shock Transcription Factor 1 (HSE) (AID 2282953). The note with it: HepG2 HSE cis-reporter, Attagene RNA transcription; actives raise or lower the signal. The method, boiled down:
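HepG2 cells transfected with cis-promoter reporter units sensing endogenous transcription factor activity; reporter mRNA quantified 24 h post-dose by RT-PCR and capillary electrophoresis of 6-FAM-labelled products. Bidirectional fitting against DMSO.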

The nature of experiment [11]: ATG_TA_CIS: Attagene CIS-FACTORIAL HepG2 Assay for human TA Basal Promoter (AID 2282964). The conditions noted are these: HepG2 Attagene CIS-factorial TA basal promoter reporter; actives raise or lower the signal. Put shortly:
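HepG2 cells transiently transfected with multiple reporter units under cis promoter elements, reporting endogenous transcription factor activity; this endpoint tracks the TA basal promoter as background control. Reporter mRNA after 24 h dosing measured by RT-PCR/capillary electrophoresis; bidirectional fits versus DMSO.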

The target in experiment [12] is X-box-binding protein 1 (Homo sapiens) (UniProt P17861). Nature of the experiment: ATG_Xbp1_CIS: Attagene CIS-FACTORIAL HepG2 Assay for human X-box Binding Protein 1 (XBP1) (AID 2282972). The note with it: HepG2 XBP1 cis-element reporter, Attagene multiplex; actives raise or lower the signal. The method, boiled down:
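Changes in reporter transcript abundance, read by RT-PCR and capillary electrophoresis, reflect endogenous transcription factor activity. Transfected HepG2 cells received compound for 24 hours; DMSO defined baseline for bidirectional analysis.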

Experiment [13] addresses Nuclear respiratory factor 1 (Homo sapiens) (UniProt Q16656). The experiment in a line: ATG_NRF1_CIS: Attagene CIS-FACTORIAL HepG2 Assay for human Nuclear Respiratory Factor 1 (NRF1) Orphan Gene (AID 2282987). The note with it: HepG2 NRF1 cis-element reporter, Attagene multiplex; actives raise or lower the signal. Put shortly: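 Endogenous factor activity was captured via cis-element-driven reporter transcripts in HepG2 cells. Following 24 h chemical treatment, transcripts were quantified by RT-PCR and capillary electrophoresis.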

Experiment [14] has as its target Myc proto-oncogene protein (Homo sapiens) (UniProt P01106). Nature of the experiment: ATG_Myc_CIS: Attagene CIS-FACTORIAL HepG2 Assay for human Myelocytomatosis (Myc) Proto-Oncogene Transcription Factor (AID 2282990). The conditions noted are these: HepG2, Attagene cis-reporter transcription factor activity; actives raise or lower the signal. The method, boiled down:
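Multiplexed cis-reporter transcription in HepG2 cells after 24 h chemical treatment. Reporter mRNA measured by RT-PCR and capillary electrophoresis fluorescence; activity fitted bidirectionally against DMSO control.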

Experiment [15] can be described thus: ATG_NRF2_ARE_CIS: Attagene CIS-FACTORIAL HepG2 Assay for human Nuclear Factor Erythroid 2 Related Factor 2 (NFR2) response to Antioxidant Response Elements (ARE) (AID 2282992). The conditions noted are these: HepG2 Attagene ARE/NRF2 reporter, transcription factor activity; actives raise or lower the signal. Put shortly: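 Using transiently transfected HepG2 cells exposed for 24 h, reporter mRNA levels were determined by RT-PCR with fluorescent primer extension and capillary electrophoresis, analysed for gain or loss of signal against DMSO.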

A short description of experiment [16]: ATG_Oct_MLP_CIS: Attagene CIS-FACTORIAL HepG2 Assay for human Octamer-Binding Transcription Factor (Oct) (AID 2282993). The conditions noted are these: HepG2 Attagene cis-factorial Oct reporter, mRNA; actives raise or lower the signal. The method, boiled down:
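HepG2 cells transiently transfected with cis-element-driven reporter transcription units (endogenous TF activity); 24 h compound exposure. Reporter mRNA quantified by RT-PCR, 6-FAM labelling, HpaI digestion and capillary electrophoresis; bidirectional fit versus DMSO baseline.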

Experiment [17] deals with Cellular tumor antigen p53 (Homo sapiens) (UniProt P04637). The experiment in a line: ATG_p53_CIS: Attagene CIS-FACTORIAL HepG2 Assay for human p53 Transcription Factor (AID 2282994). The conditions noted are these: HepG2 p53 cis-element reporter, Attagene mRNA; actives raise or lower the signal. Put shortly:
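In HepG2 cells, reporter transcription units under cis-regulatory promoters were transiently introduced. Following 24 h treatment, RNA was processed to labelled, digested cDNA fragments read by capillary electrophoresis; fitting was bidirectional versus DMSO.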

Experiment [18] in a line: ATG_BRE_CIS: Attagene CIS-FACTORIAL HepG2 Assay for human Bone Morphogenetic Protein (BMP) Response Element (BRE) (AID 2282933). The note with it: HepG2 BMP response element reporter, Attagene transcription factor profiling; actives raise or lower the signal. Put shortly: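 HepG2 cells transiently transfected with CIS reporter units (endogenous TF activity, BMP response element), dosed 24 h. Reporter mRNA quantified by RT-PCR, fluorescent labelling and capillary electrophoresis; bidirectional fit vs DMSO baseline.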

Experiment [19] deals with Hypoxia-inducible factor 1-alpha (Homo sapiens) (UniProt Q16665). The experiment in a line: ATG_HIF1a_CIS: Attagene CIS-FACTORIAL HepG2 Assay for human Hypoxia Inducible Factor 1 (HIF1A) (AID 2282951). The note with it: HepG2 Attagene cis-factorial HIF1a reporter transcription; actives raise or lower the signal. Put shortly: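 Endogenous-TF cis reporter readout, human HepG2 cells, 24 h incubation; mRNA detected via RT-PCR and capillary electrophoresis fluorescence; DMSO-normalised bidirectional fitting.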
Chain of Hypoxia-inducible factor 1-alpha (Homo sapiens) (Q16665 whole entry, looked up): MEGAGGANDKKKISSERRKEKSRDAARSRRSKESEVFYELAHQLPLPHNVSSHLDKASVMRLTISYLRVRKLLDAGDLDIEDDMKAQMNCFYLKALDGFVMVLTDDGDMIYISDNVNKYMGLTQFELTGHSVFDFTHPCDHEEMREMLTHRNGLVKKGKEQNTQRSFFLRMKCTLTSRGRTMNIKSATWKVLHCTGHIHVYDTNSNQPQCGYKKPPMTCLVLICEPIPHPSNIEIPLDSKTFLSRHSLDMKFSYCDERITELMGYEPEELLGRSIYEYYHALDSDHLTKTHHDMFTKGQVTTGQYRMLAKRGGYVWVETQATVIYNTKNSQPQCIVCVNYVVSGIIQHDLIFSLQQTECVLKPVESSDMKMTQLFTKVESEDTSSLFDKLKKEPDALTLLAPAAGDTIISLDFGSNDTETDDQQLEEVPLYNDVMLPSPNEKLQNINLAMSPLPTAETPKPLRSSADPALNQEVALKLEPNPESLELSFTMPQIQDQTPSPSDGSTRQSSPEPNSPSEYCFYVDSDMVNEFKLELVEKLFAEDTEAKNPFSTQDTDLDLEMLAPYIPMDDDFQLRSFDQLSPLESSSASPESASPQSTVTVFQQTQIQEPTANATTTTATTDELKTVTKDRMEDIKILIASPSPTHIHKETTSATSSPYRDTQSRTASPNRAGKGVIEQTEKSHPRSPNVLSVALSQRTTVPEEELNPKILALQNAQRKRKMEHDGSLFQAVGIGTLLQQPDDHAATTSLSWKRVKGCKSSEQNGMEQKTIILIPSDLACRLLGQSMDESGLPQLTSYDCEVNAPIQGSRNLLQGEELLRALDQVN

Experiment [20] can be described thus: ATG_VDRE_CIS: Attagene CIS-FACTORIAL HepG2 Assay for human Vitamin D Receptor Element (VDRE) (AID 2282968). The note with it: HepG2 VDRE cis-reporter transcription, actives raise or lower the signal. The method, boiled down:
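Steps: transfect HepG2 with multiple reporter transcription units; dose chemicals 24 h; isolate RNA; RT-PCR; label with 6-FAM primer extension; HpaI digest; capillary electrophoresis. Curves fitted both directions against DMSO.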

Activity calls are given as the source filed them. How the source made its calls: active means hit-call score of the fitted dose curve at least 0.9, where 1 is the maximum; inactive means score below 0.9.

Chain of Heat shock factor protein 1 (Homo sapiens) (Q00613 whole entry, looked up): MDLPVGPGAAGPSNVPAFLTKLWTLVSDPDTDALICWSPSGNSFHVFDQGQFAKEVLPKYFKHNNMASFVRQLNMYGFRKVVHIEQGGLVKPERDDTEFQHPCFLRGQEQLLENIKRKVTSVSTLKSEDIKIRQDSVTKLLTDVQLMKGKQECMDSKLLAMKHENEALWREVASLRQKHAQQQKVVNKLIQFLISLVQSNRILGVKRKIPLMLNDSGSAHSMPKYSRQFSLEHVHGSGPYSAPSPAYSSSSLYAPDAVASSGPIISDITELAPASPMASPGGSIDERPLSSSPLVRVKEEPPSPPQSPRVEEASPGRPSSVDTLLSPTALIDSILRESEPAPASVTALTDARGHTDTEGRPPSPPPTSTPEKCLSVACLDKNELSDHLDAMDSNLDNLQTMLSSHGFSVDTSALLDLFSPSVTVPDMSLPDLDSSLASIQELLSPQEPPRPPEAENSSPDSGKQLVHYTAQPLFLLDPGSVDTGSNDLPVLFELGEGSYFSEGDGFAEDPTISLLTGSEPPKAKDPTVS
Chain of X-box-binding protein 1 (Homo sapiens) (P17861 whole entry, looked up): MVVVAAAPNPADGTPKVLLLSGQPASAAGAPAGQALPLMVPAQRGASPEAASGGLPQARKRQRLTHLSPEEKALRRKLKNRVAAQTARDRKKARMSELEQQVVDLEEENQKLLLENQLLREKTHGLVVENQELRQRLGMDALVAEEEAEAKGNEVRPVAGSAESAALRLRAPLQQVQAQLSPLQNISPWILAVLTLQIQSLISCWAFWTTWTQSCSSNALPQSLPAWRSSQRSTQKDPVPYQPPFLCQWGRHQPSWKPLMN
Chain of Hepatocyte nuclear factor 6 (Homo sapiens) (Q9UBC0 whole entry, looked up, the tested form may be a part): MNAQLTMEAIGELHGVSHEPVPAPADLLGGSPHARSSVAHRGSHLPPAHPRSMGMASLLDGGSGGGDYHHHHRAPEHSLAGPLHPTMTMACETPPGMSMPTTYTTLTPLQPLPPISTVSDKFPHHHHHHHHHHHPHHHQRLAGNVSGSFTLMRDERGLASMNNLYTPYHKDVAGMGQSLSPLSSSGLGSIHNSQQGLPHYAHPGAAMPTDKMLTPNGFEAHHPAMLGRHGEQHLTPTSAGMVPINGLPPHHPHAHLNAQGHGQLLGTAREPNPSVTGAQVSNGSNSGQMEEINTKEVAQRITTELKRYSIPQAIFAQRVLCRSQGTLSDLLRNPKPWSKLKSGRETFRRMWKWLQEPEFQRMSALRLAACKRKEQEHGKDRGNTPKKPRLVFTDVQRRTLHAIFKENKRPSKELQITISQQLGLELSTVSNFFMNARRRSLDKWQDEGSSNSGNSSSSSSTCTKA
Chain of Myc proto-oncogene protein (Homo sapiens) (P01106 whole entry, looked up): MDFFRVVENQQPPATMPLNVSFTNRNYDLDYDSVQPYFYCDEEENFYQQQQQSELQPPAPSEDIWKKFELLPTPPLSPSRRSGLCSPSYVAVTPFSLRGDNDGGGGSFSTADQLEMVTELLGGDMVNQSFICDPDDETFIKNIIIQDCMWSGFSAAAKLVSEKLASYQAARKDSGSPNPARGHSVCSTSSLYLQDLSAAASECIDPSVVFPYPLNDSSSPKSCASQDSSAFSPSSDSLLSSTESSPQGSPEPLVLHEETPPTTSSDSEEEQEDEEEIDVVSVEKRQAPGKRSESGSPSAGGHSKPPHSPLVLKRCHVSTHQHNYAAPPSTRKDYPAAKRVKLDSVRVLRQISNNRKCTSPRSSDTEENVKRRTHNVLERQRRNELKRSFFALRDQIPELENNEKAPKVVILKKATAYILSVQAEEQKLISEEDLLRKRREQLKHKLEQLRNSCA
Chain of Aryl hydrocarbon receptor (Homo sapiens) (P35869 whole entry, looked up): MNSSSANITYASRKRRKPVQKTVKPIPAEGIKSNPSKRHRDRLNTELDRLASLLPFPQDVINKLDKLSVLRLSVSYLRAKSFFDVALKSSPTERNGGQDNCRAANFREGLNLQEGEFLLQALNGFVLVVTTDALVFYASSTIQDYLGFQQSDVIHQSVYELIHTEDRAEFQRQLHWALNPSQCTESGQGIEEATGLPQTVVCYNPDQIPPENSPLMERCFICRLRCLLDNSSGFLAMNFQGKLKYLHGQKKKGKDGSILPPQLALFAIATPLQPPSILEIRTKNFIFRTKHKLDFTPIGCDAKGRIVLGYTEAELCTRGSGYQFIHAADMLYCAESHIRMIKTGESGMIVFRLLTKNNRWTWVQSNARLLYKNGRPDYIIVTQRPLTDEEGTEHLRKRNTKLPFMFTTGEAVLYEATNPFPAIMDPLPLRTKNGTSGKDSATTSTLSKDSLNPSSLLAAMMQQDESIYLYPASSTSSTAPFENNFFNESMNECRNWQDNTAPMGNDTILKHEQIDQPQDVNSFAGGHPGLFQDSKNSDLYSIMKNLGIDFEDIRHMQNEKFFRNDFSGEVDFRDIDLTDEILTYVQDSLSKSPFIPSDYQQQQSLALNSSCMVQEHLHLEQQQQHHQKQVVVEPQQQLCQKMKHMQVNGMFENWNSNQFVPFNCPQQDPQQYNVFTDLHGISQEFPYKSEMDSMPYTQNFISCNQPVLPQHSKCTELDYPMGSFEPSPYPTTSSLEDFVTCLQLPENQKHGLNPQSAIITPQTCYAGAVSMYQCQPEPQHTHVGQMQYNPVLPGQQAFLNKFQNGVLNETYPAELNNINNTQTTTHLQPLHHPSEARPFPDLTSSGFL
Chain of Nuclear respiratory factor 1 (Homo sapiens) (Q16656 whole entry, looked up): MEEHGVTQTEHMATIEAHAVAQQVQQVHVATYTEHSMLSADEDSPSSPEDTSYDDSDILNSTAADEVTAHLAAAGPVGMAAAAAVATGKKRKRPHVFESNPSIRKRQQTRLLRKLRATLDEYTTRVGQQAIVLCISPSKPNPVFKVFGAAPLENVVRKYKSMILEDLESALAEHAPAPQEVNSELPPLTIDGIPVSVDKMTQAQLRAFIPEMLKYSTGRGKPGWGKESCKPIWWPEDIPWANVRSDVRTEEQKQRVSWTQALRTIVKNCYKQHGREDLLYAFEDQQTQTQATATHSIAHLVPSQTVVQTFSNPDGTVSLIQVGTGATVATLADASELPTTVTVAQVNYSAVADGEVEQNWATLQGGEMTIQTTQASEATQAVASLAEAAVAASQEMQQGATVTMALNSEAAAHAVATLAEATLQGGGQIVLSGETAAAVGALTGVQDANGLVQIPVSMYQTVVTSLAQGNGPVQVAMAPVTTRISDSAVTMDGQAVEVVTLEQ
Chain of Cellular tumor antigen p53 (Homo sapiens) (P04637 whole entry, looked up, the tested form may be a part): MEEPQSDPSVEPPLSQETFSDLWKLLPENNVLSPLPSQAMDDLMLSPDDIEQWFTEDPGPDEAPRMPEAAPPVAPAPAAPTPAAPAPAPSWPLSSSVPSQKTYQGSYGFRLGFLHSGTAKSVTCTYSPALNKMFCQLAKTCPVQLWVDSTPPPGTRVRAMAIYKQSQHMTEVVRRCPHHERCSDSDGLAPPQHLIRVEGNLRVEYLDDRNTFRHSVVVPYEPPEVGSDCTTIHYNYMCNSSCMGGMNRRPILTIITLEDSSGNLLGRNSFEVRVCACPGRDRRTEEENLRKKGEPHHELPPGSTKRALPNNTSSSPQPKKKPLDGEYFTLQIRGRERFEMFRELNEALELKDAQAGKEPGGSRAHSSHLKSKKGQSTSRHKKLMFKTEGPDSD

As a reminder, the AC50 is the concentration at which the activity in the assay is half-maximal. Consider `O=C(NCNC(=O)NC1C(=O)NC(=O)N1CO)NC1C(=O)NC(=O)N1CO` (stereo unspecified), for which the call in experiment [1], in experiment [2], in experiment [3], in [5], in [6] and in [7] was inactive. For the same compound, the call in experiment [8], in experiment [9], in [10], in experiment [11], in [13] and in [14] was inactive. The compound was called inactive in experiment [15] and in [17]. Also, the AC50 in experiment [4] was 130 µM (active); in experiment [12], 151 µM (active); in experiment [16] it was 157 µM (active).

In the case of `[Cl][Sb]([Cl])[Cl]`, the compound was classed as inactive in [1], in experiment [2], in [3], in experiment [18], in [7] and in experiment [19]. Moreover, the outcome in [9], in experiment [11] and in experiment [16] was inactive. Besides, the AC50 was 169 µM (active) in experiment [10]; 143 µM (active) in [12]; 175 µM (active) in experiment [14]; 1.72 µM (active) in experiment [15]; 180 µM (active) in [17].

Regarding `C=C(Cl)Cl`, the call in [1], in experiment [2], in experiment [4], in experiment [18], in experiment [5] and in experiment [6] was inactive. Moreover, the compound was called inactive in experiment [8], in experiment [19], in experiment [9], in experiment [10], in [11] and in experiment [12]. Also, the outcome in [13], in experiment [14], in experiment [15], in [16] and in experiment [17] was inactive.

Take `Cc1ccc(N(SC(F)(Cl)Cl)S(=O)(=O)N(C)C)cc1`: the result in [1], in experiment [2], in [3], in experiment [18], in [5] and in experiment [6] was inactive. Further, the result in experiment [9], in [11], in [13] and in experiment [17] was inactive. Also, the AC50 in [7] was 11.1 µM (active); in experiment [19] it was 11.1 µM (active); in experiment [10] it was 16.5 µM (active); in [20] it was 14.4 µM (active); in experiment [12] it was 17 µM (active); in [14], 20.3 µM (active). The AC50 in experiment [15] was 13.9 µM (active); in [16], 17.7 µM (active).
